Only some compounds are listed: those with a hit (about 7.4% of all), similar ones and a draw of the others.
Rab9 promoter act = Rab9 promoter activation | Huh7 Rab9 promoter-luciferase reporter, luminescence, 24 h | 320,000 tested, 2.8% active | Potency, µM (titrated, usually from 9.22 µM), without a hit: top-dose activation, negative = inhibition, actives largely listed as activators | AID 485297; also: % of control where 0% means no effect; nearly all actives have a fitted effect of over 60% in size
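Quantitative HTS format; Huh7 Rab9-luciferase reporter cells (1500/well) receive compound 2 h post-plating, incubate 24 h at 37 °C, then get luciferase reagent for 10 min before luminescence reading.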
FLuc counter = firefly luciferase modulation, counter-screen for miR-21 project; P08659; purified FLuc, Km substrates, luminescence inhibition; Potency, µM (titrated, usually from 57.5 µM), for inactives: at the top dose activity change, negative = inhibition, hits mostly inhibitors; 360,000 tested, 6.9% active;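 also: plate controls were vehicle for no effect and reference inhibitor for full effect; nearly all actives have a fitted effect of over 55% in size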
Target sequence (P08659 whole entry, looked up): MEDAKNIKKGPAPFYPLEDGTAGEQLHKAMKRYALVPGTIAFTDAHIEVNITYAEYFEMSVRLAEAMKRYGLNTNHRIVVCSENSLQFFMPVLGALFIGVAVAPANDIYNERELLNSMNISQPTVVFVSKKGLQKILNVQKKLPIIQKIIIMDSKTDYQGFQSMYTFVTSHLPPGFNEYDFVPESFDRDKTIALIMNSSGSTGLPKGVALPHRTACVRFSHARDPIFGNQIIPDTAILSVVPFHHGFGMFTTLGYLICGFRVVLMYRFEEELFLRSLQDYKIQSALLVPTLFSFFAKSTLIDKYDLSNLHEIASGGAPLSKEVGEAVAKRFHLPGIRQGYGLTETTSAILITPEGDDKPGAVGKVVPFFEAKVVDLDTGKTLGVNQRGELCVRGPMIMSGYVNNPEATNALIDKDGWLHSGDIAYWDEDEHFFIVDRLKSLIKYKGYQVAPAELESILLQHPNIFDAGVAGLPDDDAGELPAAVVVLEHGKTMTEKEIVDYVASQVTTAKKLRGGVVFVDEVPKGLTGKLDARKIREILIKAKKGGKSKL
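Biochemical qHTS of compounds, final roughly 60 µM downward over six points, against 10 nM purified firefly luciferase using Km concentrations of substrates (10 uM D-luciferin, 10 uM ATP) in Tris acetate pH 7.5 buffer; luminescence output.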
ELG1 genotoxic = inducers of genotoxicity in HEK293T ELG1-luciferase cells; HEK293T ELG1-luciferase reporter, luminescence, 16 h; Potency, µM (titrated, usually from 46 µM), for the others: top-dose activity change, positive = activation, actives largely listed as activators; 330,000 tested, 1.3% active; also: % of control where 0% means no effect; nearly all actives have a fitted effect of over 60% in size
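DMSO vehicle served as control against compound-treated ELG1-luciferase HEK293T cells; exposure lasted 16 hr at 37 °C and 5% CO2, followed by ONE-Glo luminescence detection after 30 min.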
KinaseGlo FLuc = Kinase-Glo luciferase inhibition (counter-screen) | 200,000 tested, 0.28% active | Q27757 | AID 1379 | Potency, µM (series often up to 38.3 µM), without a hit: at the top dose activity change, negative = inhibition, most hits filed as inhibitors | Kinase-Glo luciferase, ATP luminescence, 8 min; also: % is scaled to controls: 0 for no effect and ±100 for the full control effect; nearly all actives have a fitted effect of over 60% in size
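Compounds were added to a substrate mix at pH 7.2 (50 mM imidazole, 10 uM ATP, within the enzyme's linear range), followed by Kinase-Glo detection reagent; luminescence was measured after 8 minutes at ambient temperature.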
NPC1 prom act = activators of NPC1 promoter | AID 485313 | Huh7 NPC1 promoter luciferase reporter, 24 h | 320,000 tested, 2.4% active | Potency, µM (series often up to 9.22 µM), for the others: top-dose activation, most hits filed as activators; also: % of control where 0% means no effect; nearly all actives have a fitted effect of over 60% in size
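Readout is luciferase luminescence, reflecting NPC1 promoter activation in stably transfected Huh7 cells after 24 h compound exposure at 37 °C in reduced-serum medium with 10% FBS.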
SMN2 splice enh = enhancers of SMN2 splice variant expression; HEK293 SMN2-luciferase splicing reporter, luminescence, 30-36 h; Potency, µM (highest dose often 46.1 µM), for the others: top-dose activity change, positive = activation, hits mostly activators; 210,000 tested, 2.8% active; also: % of control where 0% means no effect; nearly all actives have a fitted effect of over 55% in size
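qHTS luciferase splicing reporter: luminescence rises when SMN2 exon 7 is included in transfected HEK293 cells. Compound exposure lasted 30-36 h at 37C, with 4.5 mM final sodium butyrate as control, followed by a ONE-Glo read.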
Starred values were filed as active, the others as inactive; ? = inconclusive; . = not tested or not shown; [ ] = remark or other dose. Calls follow the shape of the dose curve; as a rule, active = well fitted curve in the direction sought with a large enough effect; inconclusive = small, poorly fitted or top-dose-only effect, or another doubt; inactive = no such curve, though single readings can be large; an effect the other way counts as inactive or inconclusive. Potency is read from the fitted curve at half-maximal effect.

SMILES | Rab9 promoter act | FLuc counter | ELG1 genotoxic | KinaseGlo FLuc | NPC1 prom act | SMN2 splice enh
O=C(Nc1ccccc1)c1cc2ccccc2c(=O)s1 | 2.8µM* | 11µM* | -4% | -6% | ? | ?
COc1cccc(NC(=O)c2sc3nc(C)c(C(=O)Nc4ccc(C)cc4C)c(-c4ccc(Br)cc4)c3c2N)c1 | . | -5% | . | . | . | 13µM*
COc1ccc(-c2ccn(-c3cccc(F)n3)n2)cc1 | 2.2µM* | 15µM* | ? | -7% | 3.2µM* | -55%
CCC(=O)Nc1ccc2c(c1)Cc1cc(NC(=O)CC)ccc1-2 | ? | 2% | ? | . | 29% | .
CCOC(=O)C1CCCN(c2nc3c(S(=O)(=O)c4ccc(CC)cc4)nnn3c3ccsc23)C1 (configuration not stated) | . | -9% | . | . | . | .
Nc1nc2ccc(Oc3ccccc3)cc2s1 | 4µM* | 8.5µM* | 8.2µM* | 0% | 2.8µM* | ?
COc1ccc2cc(C(=O)/C=C/c3cc(OC)c(OC)c(OC)c3)ccc2c1 | -4% | 21µM* | -5% | . | 1% | .
CC1(C)CNC(=O)c2sc(NC(=O)c3ccccc3)nc2C1 | ? | ? | 16% | -4% | ? | 11µM*
Fc1ccc(N2CCN(C3=Nc4cccc5cccc3c45)CC2)cc1 | 15% | 15µM* | 2% | 3% | 24% | 0%
CCN(C(=O)Cn1c(=O)n(Cc2ccccc2)c(=O)c2c1c1cc(OC)ccc1n2C)c1ccccc1 | . | 0% | . | . | . | .
CCCCCCCCCCCCCCCCCC(=O)NCC(COP(=O)([O-])OCC[N+](C)(C)C)OCC (configuration not stated) | -11%[46.1 µM] | . | . | -5% | -8%[46.1 µM] | 6%
O=C(Nc1ccccc1OCc1cc(=O)n2ccccc2n1)c1cccc(Br)c1 | . | -3% | . | . | . | .
COc1ccc(-n2cnnc2SCC(=O)c2cc(C)n(Cc3cccs3)c2C)cc1 | -1% | ? | -4% | 5% | 1% | 6%
Cn1c(=O)c2[nH]c(CS(=O)(=O)Cc3nc4c([nH]3)c(=O)n(C)c(=O)n4C)nc2n(C)c1=O | . | . | . | -2%[7.66 µM] | . | 8%[9.22 µM]
Cn1cnnc1SCC(=O)c1ccc2c(c1)CCCC2 | 23% | 19µM* | ? | 1% | 14% | 5%
C=C(C)CSc1nncn1/N=C/c1ccc(OC)cc1 | 4µM* | 12µM* | ? | 0% | ? | ?
Cc1ccc2c(=O)cc(C(=O)Nc3cccc(C(F)(F)F)c3)oc2c1C | . | 2% | . | . | . | 4%
BrC/C=C/CBr | . | . | . | . | . | -3%
COc1cc(/C=C/c2ccc3cccc(O)c3n2)cc(Br)c1OC | 4µM* | 4.8µM* | 23µM* | . | 2.8µM* | .
COC(=O)c1cc(NC(=O)C2COc3ccccc3O2)ccc1Cl (configuration not stated) | -2% | -18% | 0% | -2% | 7% | 4%
C=CCn1c(SCC(=O)Nc2ccc(N3CCOCC3)cc2)nnc1-c1ccncc1 | 9% | ? | 1% | . | 8% | .
O=C(Nc1ccccc1Cl)C1CCN(c2nc3ccccc3[nH]2)CC1 | . | 0% | . | . | . | .
Cc1ccc(C(=O)CSc2nnnn2C(C)C)c(C)c1 | 2.8µM* | 0.67µM* | ? | 1% | 2.8µM* | 0.79µM*
C/C(=N\NC(=O)c1ccccc1NC(=O)c1ccc(Cl)cc1)c1ccncc1 | ? | 0.027µM* | -23% | 1.3µM* | ? | -60%
CC(C)(O)[C@H]1Cc2cc3ccc(=O)oc3cc2O1 | 3%[1.84 µM] | 12µM* | ? | . | ? | .
CCOc1cc2sc(N3CCC(C(=O)Nc4ccc(C)cc4)CC3)nc2cc1Br | . | -9% | . | . | . | 16µM*
COC(=O)N/N=C\C=C\c1ccc2c(c1)OCO2 | 3.5µM* | 15µM* | 2% | 5% | 4µM* | 6%

Screening results as filed in PubChem.
